Laboratory results: PubChem BioAssay (EPA / NIEHS)
Values joined by “and” are separate entries in the source; they are usually repeats but may differ in a detail not shown here. Identical values can stand only once. Some structures have more than one record in an assay (separate samples or runs), and their calls can disagree. Active and inactive are the calls of the source. Rule for the calls: active = hit-call score of the fitted dose curve at least 0.9, where 1 is the maximum; inactive = score below 0.9.

Assays:
Details in all cases: mRNA level, 48 h; actives raise or lower the signal
[1] = read-out: Cytochrome P450 (CYP2B6), CYP2B6 (gene 1555); experiment: LTEA_HepaRG_CYP2B6: Life Technologies and Expression Analysis (LTEA) Assay for Cytochrome P450 (CYP2B6) using HepaRG (AID 2283481)
Outline: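 Differentiated human HepaRG cells in serum-free induction medium, dosed in duplicate for 48 h over 8 half-log concentrations topping at 100 uM (0.5% DMSO). CYP2B6 mRNA measured by TaqMan qRT-PCR, normalized to ACTB, GAPDH, POLR2A; bidirectional fit versus DMSO.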

[2] = read-out: Cytochrome P450 2C19 (Homo sapiens) (UniProt P33261); experiment: LTEA_HepaRG_CYP2C19: Life Technologies and Expression Analysis (LTEA) Assay for CYP2C19 using HepaRG (AID 2283482)
Outline: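 Differentiated HepaRG cells in serum-free induction medium exposed 48 h in duplicate, 8 concentrations from 100 uM by half-log steps in 0.5% DMSO. CYP2C19 mRNA measured by TaqMan qRT-PCR, normalized to ACTB, GAPDH, POLR2A. Bidirectional fit versus DMSO.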

CYP2C8 (gene 1558) = experiment: LTEA_HepaRG_CYP2C8: Life Technologies and Expression Analysis (LTEA) Assay for CYP2C8 using HepaRG (AID 2283483)
Outline: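 Differentiated HepaRG cells in serum-free induction medium exposed 48 h in duplicate to 8 half-log concentrations from 100 uM in 0.5% DMSO. CYP2C8 mRNA by qRT-PCR normalized to ACTB, GAPDH, POLR2A; bidirectional fit versus DMSO.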

CYP2C9 (gene 1559) = experiment: LTEA_HepaRG_CYP2C9: Life Technologies and Expression Analysis (LTEA) Assay for CYP2C9 using HepaRG (AID 2283484)
Outline: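 Differentiated human HepaRG cells in serum-free induction medium were exposed 48 h to chemicals in 8-point half-log series from 100 uM (0.5% DMSO), in duplicate. CYP2C9 mRNA was measured by qRT-PCR, normalized to ACTB/GAPDH/POLR2A, with bidirectional fitting versus DMSO.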

CYP2E1 (gene 1571) = experiment: LTEA_HepaRG_CYP2E1: Life Technologies and Expression Analysis (LTEA) Assay for CYP2E1 using HepaRG (AID 2283485)
Outline: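 HepaRG cells in serum-free induction medium exposed 48 h to test chemicals, 8 half-log concentrations up to 100 uM in 0.5% DMSO, duplicate. CYP2E1 mRNA by qRT-PCR, normalized to ACTB, GAPDH, POLR2A; bidirectional fit versus DMSO.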

CYP4A11 (gene 1579) = experiment: LTEA_HepaRG_CYP4A11: Life Technologies and Expression Analysis (LTEA) Assay for CYP4A11 using HepaRG (AID 2283486)
Outline: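 Differentiated HepaRG cells, 48 h after plating, exposed in duplicate for 48 h to 8 half-log concentrations up to 100 uM in 0.5% DMSO in serum-free induction medium. CYP4A11 mRNA measured by TaqMan qRT-PCR, normalized to ACTB, GAPDH and POLR2A.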

[3] = read-out: DNA damage-inducible transcript 3 (DDIT3), DDIT3 (gene 1649); experiment: LTEA_HepaRG_DDIT3: Life Technologies and Expression Analysis (LTEA) Assay for DNA damage-inducible transcript 3 (DDIT3) using HepaRG (AID 2283488)
Outline: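 Differentiated human HepaRG cells in serum-free induction medium were exposed in duplicate for 48 h to 8 concentrations (top 100 uM, half-log steps, 0.5% DMSO). DDIT3 mRNA measured by TaqMan qRT-PCR, normalized to ACTB/GAPDH/POLR2A; bidirectional fit versus DMSO.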

[4] = read-out: Pro-epidermal growth factor (Homo sapiens) (UniProt P01133); experiment: LTEA_HepaRG_EGF: Life Technologies and Expression Analysis (LTEA) Assay for Epidermal growth factor (EGF) using HepaRG (AID 2283489)
Outline: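 HepaRG cells (~100,000/well, 48 h pre-culture) exposed in duplicate for 48 h in serum-free induction medium to 8 half-log concentrations up to 100 uM in 0.5% DMSO. EGF mRNA by qRT-PCR, normalized to ACTB/GAPDH/POLR2A; bidirectional fit versus DMSO.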

[5] = read-out: Early growth response protein 1 (EGR1) transcription factor, EGR1 (gene 1958); experiment: LTEA_HepaRG_EGR1: Life Technologies and Expression Analysis (LTEA) Assay for Early growth response protein 1 (EGR1) transcription factor using HepaRG (AID 2283490)
Outline: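 Differentiated HepaRG cells in serum-free induction medium exposed 48 hours, duplicate, to 8 half-log concentrations up to 100 uM in 0.5% DMSO. EGR1 mRNA measured by TaqMan qRT-PCR, normalized to ACTB, GAPDH, POLR2A; bidirectional fit versus DMSO.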

[6] = read-out: Ezrin (EZR), EZR (gene 7430); experiment: LTEA_HepaRG_EZR: Life Technologies and Expression Analysis (LTEA) Assay for Ezrin (EZR) using HepaRG (AID 2283491)
Outline: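 Gain or loss of EZR mRNA is scored relative to 0.5% DMSO in human HepaRG cultures treated 48 h with test chemicals in duplicate, eight half-log concentrations from 100 uM.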

[7] = read-out: Cytochrome P450 3A7 (Homo sapiens) (UniProt P24462); experiment: LTEA_HepaRG_CYP3A7: Life Technologies and Expression Analysis (LTEA) Assay for CYP3A7 using HepaRG (AID 2283492)
Outline: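 Differentiated HepaRG cells in serum-free induction medium exposed 48 h in duplicate to 8-point half-log series from 100 uM top in 0.5% DMSO. CYP3A7 mRNA by qRT-PCR, normalized to ACTB/GAPDH/POLR2A, bidirectional fit versus DMSO.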

CYP3A5 (gene 1577) = experiment: LTEA_HepaRG_CYP3A5: Life Technologies and Expression Analysis (LTEA) Assay for CYP3A5 using HepaRG (AID 2283493)
Outline: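 Differentiated HepaRG cells in serum-free induction medium were dosed 48 h with test chemicals (8-point half-log series, top 100 uM, 0.5% DMSO, duplicate). CYP3A5 mRNA measured by qRT-PCR, normalized to ACTB, GAPDH, POLR2A; bidirectional fit versus DMSO.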

[8] = read-out: Fatty Acid-Binding Protein 1 (FABP1), FABP1 (gene 2168); experiment: LTEA_HepaRG_FABP1: Life Technologies and Expression Analysis (LTEA) Assay for Fatty Acid-Binding Protein 1 (FABP1) using HepaRG (AID 2283494)
Outline: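 Differentiated human HepaRG cells exposed 48 h in serum-free induction medium to eight half-log concentrations up to 100 uM (0.5% DMSO), duplicate. FABP1 mRNA by qRT-PCR, normalised to ACTB, GAPDH, POLR2A; bidirectional fitting against DMSO.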

[9] = read-out: Cytochrome P450 4A22 (Homo sapiens) (UniProt Q5TCH4); experiment: LTEA_HepaRG_CYP4A22: Life Technologies and Expression Analysis (LTEA) Assay for Cytochrome P450 4A22 (CYP4A22) using HepaRG (AID 2283495)
Outline: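 Differentiated HepaRG cells in serum-free induction medium exposed 48 h in duplicate to eight half-log concentrations up to 100 uM in 0.5% DMSO. CYP4A22 mRNA quantified by TaqMan qRT-PCR, normalized to ACTB, GAPDH and POLR2A; bidirectional fit versus DMSO.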

[10] = read-out: Cytochrome P450 7A1 (Homo sapiens) (UniProt P22680); experiment: LTEA_HepaRG_CYP7A1: Life Technologies and Expression Analysis (LTEA) Assay for Cytochrome P450 7A1 (CYP7A1) using HepaRG (AID 2283496)
Outline: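 Gene expression endpoint in human HepaRG liver cells treated for 48 h with test chemicals (up to 100 uM, 0.5% DMSO). Values come from bidirectional concentration-response fitting versus DMSO.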

[11] = read-out: Glutathione S-Transferase (GSTA2), GSTA2 (gene 2939); experiment: LTEA_HepaRG_GSTA2: Life Technologies and Expression Analysis (LTEA) Assay for Glutathione S-Transferase (GSTA2) using HepaRG (AID 2283497)
Outline: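 Differentiated human HepaRG cells were exposed in duplicate for 48 h in serum-free induction medium, 8 points from 100 uM top in half-log steps, 0.5% DMSO. GSTA2 mRNA was measured by TaqMan qRT-PCR, normalized to ACTB, GAPDH and POLR2A; bidirectional fit versus DMSO.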

[12] = read-out: Glutamate-cysteine ligase catalytic (GCLC), GCLC (gene 2729); experiment: LTEA_HepaRG_GCLC: Life Technologies and Expression Analysis (LTEA) Assay for Glutamate-cysteine ligase catalytic (GCLC) using HepaRG (AID 2283498)
Outline: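 Differentiated HepaRG cells exposed 48 h in serum-free induction medium, eight-point half-log series topping at 100 uM in 0.5% DMSO, duplicates. GCLC mRNA by qRT-PCR normalized to ACTB, GAPDH and POLR2A, fitted bidirectionally versus DMSO.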

[13] = read-out: growth arrest and DNA damage 45 (GADD45G), GADD45G (gene 10912); experiment: LTEA_HepaRG_GADD45G: Life Technologies and Expression Analysis (LTEA) Assay for growth arrest and DNA damage 45 (GADD45G) using HepaRG (AID 2283499)
Outline: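 Differentiated human HepaRG cells, 48 h post-plating, exposed 48 h in serum-free induction medium to 8 half-log concentrations (top 100 uM, 0.5% DMSO) in duplicate. GADD45G mRNA measured by Fluidigm TaqMan qRT-PCR, normalized to ACTB, GAPDH, POLR2A; bidirectional fit versus DMSO.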

[14] = read-out: Glutamate-cysteine ligase regulatory (GCLM), GCLM (gene 2730); experiment: LTEA_HepaRG_GCLM: Life Technologies and Expression Analysis (LTEA) Assay for Glutamate-cysteine ligase regulatory (GCLM) using HepaRG (AID 2283500)
Outline: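 Differentiated human HepaRG cells exposed 48 h in serum-free induction medium to 8-point half-log concentrations (top 100 uM, 0.5% DMSO), in duplicate. GCLM mRNA quantified by qRT-PCR, normalized to ACTB, GAPDH, POLR2A; bidirectional fitting versus DMSO.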

[15] = read-out: Cytochrome P450 3A4 (Homo sapiens) (UniProt P08684); experiment: LTEA_HepaRG_CYP3A4: Life Technologies and Expression Analysis (LTEA) Assay for CYP3A4 using HepaRG (AID 2283487)
Outline: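 In a human hepatic line (HepaRG), duplicate wells were treated 48 h with up to 100 uM chemical in half-log dilutions. Endpoint: CYP3A4 mRNA induction or loss relative to 0.5% DMSO vehicle, by qRT-PCR.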

Measured: AC50

Sequence of Cytochrome P450 2C19 (Homo sapiens) (P33261 whole entry, looked up): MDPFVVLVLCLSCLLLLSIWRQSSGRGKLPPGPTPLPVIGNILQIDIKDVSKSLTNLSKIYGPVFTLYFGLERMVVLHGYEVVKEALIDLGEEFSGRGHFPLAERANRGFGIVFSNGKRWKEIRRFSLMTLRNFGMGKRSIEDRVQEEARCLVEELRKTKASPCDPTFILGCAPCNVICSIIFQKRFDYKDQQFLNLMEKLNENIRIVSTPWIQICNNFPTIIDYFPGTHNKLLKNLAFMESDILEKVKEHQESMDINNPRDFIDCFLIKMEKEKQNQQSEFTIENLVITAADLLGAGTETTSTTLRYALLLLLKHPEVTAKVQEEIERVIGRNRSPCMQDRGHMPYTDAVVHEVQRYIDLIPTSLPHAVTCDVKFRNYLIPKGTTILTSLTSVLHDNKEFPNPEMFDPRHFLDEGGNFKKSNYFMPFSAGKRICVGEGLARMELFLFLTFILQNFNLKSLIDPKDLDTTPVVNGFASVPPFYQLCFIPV
Sequence of Cytochrome P450 3A7 (Homo sapiens) (P24462 whole entry, looked up): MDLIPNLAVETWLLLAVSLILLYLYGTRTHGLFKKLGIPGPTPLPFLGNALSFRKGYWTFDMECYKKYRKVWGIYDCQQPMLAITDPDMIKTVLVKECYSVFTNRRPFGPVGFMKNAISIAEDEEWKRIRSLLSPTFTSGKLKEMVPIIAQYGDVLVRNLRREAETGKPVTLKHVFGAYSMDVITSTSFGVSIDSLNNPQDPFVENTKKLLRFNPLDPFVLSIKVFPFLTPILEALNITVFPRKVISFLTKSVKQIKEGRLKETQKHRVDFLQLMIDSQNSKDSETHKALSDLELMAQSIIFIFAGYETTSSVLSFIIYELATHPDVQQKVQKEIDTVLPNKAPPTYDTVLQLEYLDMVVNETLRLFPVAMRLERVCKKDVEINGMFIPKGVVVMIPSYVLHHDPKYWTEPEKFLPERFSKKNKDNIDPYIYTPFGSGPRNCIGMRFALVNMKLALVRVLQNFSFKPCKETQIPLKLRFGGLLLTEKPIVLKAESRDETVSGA
Sequence of Cytochrome P450 3A4 (Homo sapiens) (P08684 whole entry, looked up): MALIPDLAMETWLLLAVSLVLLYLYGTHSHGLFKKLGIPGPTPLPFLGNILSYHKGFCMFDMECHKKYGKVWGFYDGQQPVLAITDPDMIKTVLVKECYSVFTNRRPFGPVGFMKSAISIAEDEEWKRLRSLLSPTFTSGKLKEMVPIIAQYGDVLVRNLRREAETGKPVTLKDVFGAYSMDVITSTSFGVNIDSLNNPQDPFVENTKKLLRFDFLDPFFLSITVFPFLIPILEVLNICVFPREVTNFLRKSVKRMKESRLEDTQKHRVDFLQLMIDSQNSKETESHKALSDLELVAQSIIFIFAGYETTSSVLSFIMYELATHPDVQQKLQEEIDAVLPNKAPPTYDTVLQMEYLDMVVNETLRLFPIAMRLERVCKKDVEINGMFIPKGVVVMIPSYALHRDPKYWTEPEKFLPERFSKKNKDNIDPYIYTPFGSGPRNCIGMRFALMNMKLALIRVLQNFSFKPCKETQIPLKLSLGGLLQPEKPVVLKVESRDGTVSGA

CO/C=C(/C(=O)OC)c1ccccc1Oc1cc(Oc2ccccc2C#N)ncn1
inactive: [4] | [5] | [6] | [7] | CYP3A5 (gene 1577) | [12]
active: [1] 75.2 µM and 72.2 µM and 71.5 µM | [2] 84.1 µM and 83.3 µM and 82.3 µM | CYP2C8 (gene 1558) 79.9 µM and 79.2 µM and 78.1 µM | CYP2C9 (gene 1559) 79.1 µM and 79 µM and 93.4 µM | CYP2E1 (gene 1571) 34.6 µM and 50 µM and 33.2 µM | CYP4A11 (gene 1579) 66.4 µM and 68.3 µM and 40.2 µM | [3] 77.9 µM and 94.2 µM and 77.2 µM | [5] 13 µM and 13.3 µM | CYP3A5 (gene 1577) 62.6 µM and 35.6 µM | [8] 82.4 µM and 75.6 µM and 73.2 µM | [9] 76.3 µM and 66.9 µM and 65.6 µM | [10] 93.4 µM and 94.1 µM and 87.4 µM | [11] 81.5 µM and 81 µM and 78.7 µM | [13] 78 µM and 80.2 µM and 73.5 µM | [14] 75.6 µM and 63.3 µM and 71.8 µM

CCCC1COC(Cn2cncn2)(c2ccc(Cl)cc2Cl)O1 (centres undefined)
active: [1] 30.9 µM | [2] 74.5 µM | CYP2C8 (gene 1558) 36.4 µM | CYP2C9 (gene 1559) 34.8 µM | CYP2E1 (gene 1571) 13.5 µM | CYP4A11 (gene 1579) 34.7 µM | [3] 30.7 µM | [7] 29.5 µM | [8] 36.3 µM | [9] 31.7 µM | [10] 60.9 µM | [11] 37 µM | [13] 35.6 µM | [14] 50 µM
inactive: [4] | [5] | [6] | CYP3A5 (gene 1577) | [12]

C=CCC1=C(C)[C@@H](OC(=O)[C@@H]2[C@@H](C=C(C)C)C2(C)C)CC1=O
active: [1] 85.4 µM | CYP2E1 (gene 1571) 62.1 µM | CYP4A11 (gene 1579) 88.3 µM | [8] 50 µM | [9] 83.9 µM
inactive: [2] | CYP2C8 (gene 1558) | CYP2C9 (gene 1559) | [15] | [3] | [4] | [5] | [6] | [7] | CYP3A5 (gene 1577) | [10] | [11] | [12] | [13] | [14]

COc1ccc(C(c2ccc(OC)cc2)C(Cl)(Cl)Cl)cc1
inactive: CYP2C8 (gene 1558) | CYP2C9 (gene 1559) | [4] | [7] | CYP3A5 (gene 1577)
active: [1] 12.4 µM | [2] 12.7 µM | CYP2E1 (gene 1571) 66 µM | CYP4A11 (gene 1579) 79 µM | [3] 75 µM | [5] 73 µM | [6] 79.8 µM | [8] 65.4 µM | [9] 71.9 µM | [10] 40.2 µM | [11] 90.3 µM | [12] 76.3 µM | [13] 56.2 µM | [14] 49.8 µM

CC(Oc1ccc(Cl)cc1Cl)C(=O)O (centres undefined)
active: CYP4A11 (gene 1579) 71.5 µM | [8] 50 µM
inactive: [1] | [2] | CYP2C8 (gene 1558) | CYP2C9 (gene 1559) | CYP2E1 (gene 1571) | [15] | [3] | [4] | [5] | [6] | [7] | CYP3A5 (gene 1577) | [9] | [10] | [11] | [12] | [13] | [14]
